Key:
[1] = target: Mast/stem cell growth factor receptor Kit (Homo sapiens) (UniProt P10721); conditions: at 1 µM
[2] = system: Mast/stem cell growth factor receptor Kit (Homo sapiens), P10721 [D816V]; conditions: at 0.1 µM
[3] = system: Mast/stem cell growth factor receptor Kit (Homo sapiens), P10721 [D816V]; conditions: at 1 µM
[4] = system: Mast/stem cell growth factor receptor Kit (Homo sapiens), P10721 [T670I]; conditions: at 0.1 µM
[5] = system: Mast/stem cell growth factor receptor Kit (Homo sapiens), P10721 [T670I]; conditions: at 1 µM
[6] = system: Mast/stem cell growth factor receptor Kit (Homo sapiens), P10721 [V560G]; conditions: at 0.1 µM
[7] = system: Mast/stem cell growth factor receptor Kit (Homo sapiens), P10721 [V560G]; conditions: at 1 µM
[8] = target: Tyrosine-protein kinase Lck (Homo sapiens) (UniProt P06239); conditions: at 0.1 µM
[9] = target: Tyrosine-protein kinase Lck (Homo sapiens) (UniProt P06239); conditions: at 1 µM
[10] = target: Leukocyte tyrosine kinase receptor (Homo sapiens) (UniProt P29376); conditions: at 0.1 µM
Sequence of Leukocyte tyrosine kinase receptor (Homo sapiens) (P29376 whole entry): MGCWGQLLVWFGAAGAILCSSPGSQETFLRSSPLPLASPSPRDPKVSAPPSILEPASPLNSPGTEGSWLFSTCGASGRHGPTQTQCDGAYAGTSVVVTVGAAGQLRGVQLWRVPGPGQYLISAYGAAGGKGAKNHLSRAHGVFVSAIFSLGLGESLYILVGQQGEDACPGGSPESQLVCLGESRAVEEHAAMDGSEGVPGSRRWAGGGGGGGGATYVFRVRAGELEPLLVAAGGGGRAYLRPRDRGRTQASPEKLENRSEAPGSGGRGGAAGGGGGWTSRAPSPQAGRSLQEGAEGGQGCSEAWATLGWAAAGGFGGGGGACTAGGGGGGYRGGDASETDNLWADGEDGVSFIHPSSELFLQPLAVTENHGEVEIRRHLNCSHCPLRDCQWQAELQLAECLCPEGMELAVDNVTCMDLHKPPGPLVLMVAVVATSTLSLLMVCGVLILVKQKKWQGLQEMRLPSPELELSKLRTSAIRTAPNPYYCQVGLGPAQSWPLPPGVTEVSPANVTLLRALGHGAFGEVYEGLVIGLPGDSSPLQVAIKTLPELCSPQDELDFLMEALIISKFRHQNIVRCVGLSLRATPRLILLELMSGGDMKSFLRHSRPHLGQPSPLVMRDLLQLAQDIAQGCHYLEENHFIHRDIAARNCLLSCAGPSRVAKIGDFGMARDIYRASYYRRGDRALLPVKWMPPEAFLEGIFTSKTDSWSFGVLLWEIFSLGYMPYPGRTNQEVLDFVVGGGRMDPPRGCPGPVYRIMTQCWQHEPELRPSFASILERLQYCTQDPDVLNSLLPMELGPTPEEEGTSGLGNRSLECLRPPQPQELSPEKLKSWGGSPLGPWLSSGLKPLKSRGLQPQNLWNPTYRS

Sequence of Mast/stem cell growth factor receptor Kit (Homo sapiens), P10721 [D816V] (P10721 whole entry D816V): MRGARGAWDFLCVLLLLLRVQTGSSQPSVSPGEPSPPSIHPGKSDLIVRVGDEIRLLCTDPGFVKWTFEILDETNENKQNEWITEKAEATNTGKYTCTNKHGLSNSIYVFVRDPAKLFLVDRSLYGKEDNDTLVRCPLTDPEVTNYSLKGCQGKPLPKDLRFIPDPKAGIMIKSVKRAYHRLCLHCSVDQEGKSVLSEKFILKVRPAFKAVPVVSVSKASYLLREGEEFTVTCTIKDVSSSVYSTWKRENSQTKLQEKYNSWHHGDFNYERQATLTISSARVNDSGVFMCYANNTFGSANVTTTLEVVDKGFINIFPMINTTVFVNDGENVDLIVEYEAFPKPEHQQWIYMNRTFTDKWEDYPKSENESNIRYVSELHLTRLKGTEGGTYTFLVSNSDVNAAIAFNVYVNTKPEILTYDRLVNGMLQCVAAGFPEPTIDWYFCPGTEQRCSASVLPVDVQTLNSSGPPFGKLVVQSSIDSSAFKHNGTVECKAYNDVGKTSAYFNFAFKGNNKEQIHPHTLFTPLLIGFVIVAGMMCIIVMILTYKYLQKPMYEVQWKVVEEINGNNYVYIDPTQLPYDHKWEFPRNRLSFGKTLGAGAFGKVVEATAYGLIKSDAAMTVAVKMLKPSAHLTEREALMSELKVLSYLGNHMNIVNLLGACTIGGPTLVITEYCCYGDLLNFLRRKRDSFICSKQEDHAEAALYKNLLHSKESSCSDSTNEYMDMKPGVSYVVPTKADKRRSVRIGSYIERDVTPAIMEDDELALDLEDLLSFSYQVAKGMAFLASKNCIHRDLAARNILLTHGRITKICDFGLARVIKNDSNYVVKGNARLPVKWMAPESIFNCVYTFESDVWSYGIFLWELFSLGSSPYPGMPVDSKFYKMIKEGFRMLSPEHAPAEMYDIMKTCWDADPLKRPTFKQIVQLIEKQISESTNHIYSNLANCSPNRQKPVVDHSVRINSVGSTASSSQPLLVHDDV
Sequence of Mast/stem cell growth factor receptor Kit (Homo sapiens) (P10721 whole entry): as the sequence (P10721 whole entry D816V) above, with V816D counted along it
Sequence of Mast/stem cell growth factor receptor Kit (Homo sapiens), P10721 [V560G] (P10721 whole entry V560G): as the sequence (P10721 whole entry D816V) above, with V560G, V816D counted along it
Sequence of Tyrosine-protein kinase Lck (Homo sapiens) (P06239 2-509 limits assumed): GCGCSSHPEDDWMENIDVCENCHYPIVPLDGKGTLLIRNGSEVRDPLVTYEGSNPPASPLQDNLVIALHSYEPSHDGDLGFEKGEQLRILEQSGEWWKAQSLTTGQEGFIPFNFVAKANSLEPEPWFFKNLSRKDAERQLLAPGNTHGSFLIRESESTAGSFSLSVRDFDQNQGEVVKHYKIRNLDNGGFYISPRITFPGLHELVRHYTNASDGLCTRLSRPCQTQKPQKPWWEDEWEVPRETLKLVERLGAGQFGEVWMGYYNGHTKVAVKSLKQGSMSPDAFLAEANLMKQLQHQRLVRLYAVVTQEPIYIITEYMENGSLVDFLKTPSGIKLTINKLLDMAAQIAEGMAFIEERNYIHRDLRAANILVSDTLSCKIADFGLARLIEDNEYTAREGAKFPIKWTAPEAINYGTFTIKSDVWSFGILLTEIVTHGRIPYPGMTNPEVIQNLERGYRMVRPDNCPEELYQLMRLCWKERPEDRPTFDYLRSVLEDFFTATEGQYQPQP
Sequence of Mast/stem cell growth factor receptor Kit (Homo sapiens), P10721 [T670I] (P10721 whole entry T670I): as the sequence (P10721 whole entry D816V) above, with T670I, V816D counted along it

Structure (SMILES)	inhibition [1]	inhibition [2]	inhibition [3]	inhibition [4]	inhibition [5]	inhibition [6]	inhibition [7]	inhibition [8]	inhibition [9]	inhibition [10]
O=S(=O)(CCOCc1ccc(-c2ccc3ncnc(Nc4ccc(OCc5cccc(F)c5)c(Cl)c4)c3c2)o1)c1ccccc1	0.51%	0.43%	-1.83%	5.11%	0.78%	-1.47%	-2.4%	1.96%	3.4%	2.35%
COc1ccc(-c2nn3ncccc3c2-c2ccnc(Nc3cccc(C(F)(F)F)c3)n2)cc1	26.5%	0.93%	3.05%	3.67%	4.13%	-1.16%	7.05%	3.91%	20.3%	2.17%
Cc1nc(-c2ccccc2)n2nc(NCCCN3CCOCC3)ncc12	8.46%	1.35%	1.56%	1.72%	1.33%	-1.38%	0.39%	2.08%	5.01%	2.89%
COc1cc2ncnc(Nc3ccc4c(cnn4Cc4ccccc4)c3)c2cc1OC	9.47%	1.06%	2.79%	2.31%	2.58%	-3.09%	2.41%	19.5%	61.1%	2.67%
CN(C)CCCn1c(-c2nonc2N)nc2cnccc21	3.91%	4.66%		2.49%	0.58%	-1.36%	-1.19%	2.27%	4.6%	3.86%
COc1cc(Nc2nccc(-c3cnn4ncccc34)n2)cc(OC)c1	97.3%	1.93%	9.04%	80.7%	98.1%	65.2%	92.5%	2.75%	19.2%	4.41%
Cc1cc(-c2ccccn2)cc(C)c1/C=C/c1cncc(-c2nn[nH]n2)c1	6.45%	0.82%	-1.39%	5.04%	0.22%	-3.07%	-1.86%	4.47%	12.1%	4.42%
N#Cc1cccc(Nc2nccc(-c3cnn4ncccc34)n2)c1	100%	4.4%	9.63%	32.2%	88.5%	24.4%	71.6%	4.61%	18.3%	6.31%
C[C@@H](Oc1cc(-n2cnc3ccc(OC[C@@H](O)CO)cc32)sc1C(N)=O)c1ccccc1Cl	4.68%	-3.17%	1.58%	-1.2%	0.87%	3.36%	2.13%	1.2%	6.12%	-0.43%
CCOc1nccc2c1nc(-c1nonc1N)n2CC	10.2%	-2.27%	3.77%	4.03%	6.04%	4.82%	7.59%	1.92%	3.61%	1.89%
Oc1cccc(-c2nc(-c3ccccc3)[nH]c2-c2ccncc2)c1	8.38%	-0.23%	6.52%	2.52%	3.34%	1.61%	3.96%	4.47%	17.7%	3.98%
ON=C1CCc2cc(-c3nc(C4CCNCC4)[nH]c3-c3ccncc3)ccc21	-4.25%	2.66%	5.8%	-0.79%	-1.23%	-2.31%	-1.75%	0.93%	6.86%	1.01%
COc1cc2ncn(-c3cc(OCc4ccccc4S(C)(=O)=O)c(C#N)s3)c2cc1OC	7.97%	2.49%	5.22%	3.82%	2.96%		0.98%	23.3%	69.2%	4%
CN(C)C(=O)O[C@@H]1CN[C@@H](C#Cc2cc3ncnc(Nc4ccc(OCc5cccc(F)c5)c(Cl)c4)c3s2)C1	-0.23%	1.36%	-2.75%	-2.12%	-2.74%	0.19%	4.14%	1.89%	5.66%	0.9%
Cc1ccc2c(-c3ccnc(Nc4cccc(C(F)(F)F)c4)n3)c(-c3ccccc3)nn2n1	47.6%	0.01%	6.47%	2.51%	3.44%	2.8%	10.7%	8.54%	42%	4.14%
COc1cc2ncnc(Nc3ccc(C)c(O)c3)c2cc1OC	40.5%	44%	88.3%	3.54%	2.94%	5.53%	35.8%	25%	72.2%	6.58%
OCc1ccc(-c2nc(-c3ccccn3)c(-c3ccc4c(c3)OCO4)[nH]2)cc1	3.32%	4.26%	1.86%	3.18%	0.71%	-1.45%	2.83%	4.57%	6.53%	3.45%
CN(C)C(=O)O[C@H]1CN[C@H](C#Cc2cc3ncnc(Nc4ccc(OCc5cccc(F)c5)c(Cl)c4)c3s2)C1	3%	2.35%	-1.14%	1.09%	0.88%	0.04%	2.8%	1.92%	3.02%	1.7%
NS(=O)(=O)c1ccc(N/N=C2\C(=O)Nc3ccc(Cl)cc32)cc1	89.8%	1.33%	3.24%	5.37%	41.2%	2.89%	30.3%	1.35%	3.7%	3.2%
CCn1c(-c2nonc2N)nc2c(C#CC(C)(C)O)nc(OCCNC)cc21	6.66%	4.65%	3.95%	0.61%	3.65%	-4.02%	4.6%	2.55%	2.44%	5.09%
Cc1cc(O)cc(C)c1/C=C/c1cncc(C(=O)N(C)C)c1	8.58%	0.33%	1.49%	2.61%	1.57%	5.07%	4.85%	3.69%	8.38%	2.93%
Cc1ccc(NC(=O)CC2CC2)cc1-c1ccc(C(=O)NCC2CC2)cc1	5.34%	4%	3.9%	2.39%	3.24%	1.38%	2.75%	1.18%	3.82%	4.18%
C[C@@H](Oc1cc(-n2cnc3ccc(OCC4CCN(C)CC4)cc32)sc1C(N)=O)c1ccccc1C(F)(F)F	0.09%	-2%	-1.63%	-0.04%	0.36%	2.2%	4.85%	5.2%	33.8%	-0.86%
NS(=O)(=O)c1cccc(-c2cc3ccncc3cc2OCc2ccccc2)c1	8.38%	6.43%	5.87%	2.04%	1.1%	3.77%	9.47%	2.52%	5.46%	2.44%
Cc1ccc2c(c1)/C(=N/Nc1ccc(S(N)(=O)=O)cc1)C(=O)N2	80.1%	-0.66%	-3.04%	3.2%	54.4%	1.27%	24.4%	1.15%	3.66%	0.21%
CCS(=O)(=O)c1ccc(OC)c(Nc2nccc(N(C)c3ccc4c(C)n[nH]c4c3)n2)c1	88.5%	6.18%	23.9%	5.56%	6.79%	0.4%	11.8%	26.2%	60.2%	7.51%
Cc1ccc(O)cc1Nc1ccnc2ccc(S(C)(=O)=O)cc12	48.2%	38.2%	84.5%	4.38%	8%	8.1%	53.7%	86.3%	97.1%	4.66%
NS(=O)(=O)c1ccc(-c2cc3ccncc3cc2OCc2ccccc2)cc1	8.06%	2.17%	3.92%	2.02%	4.23%	0.41%	0.33%	1.15%	3.87%	6.08%

Source: ChEMBL document CHEMBL1961873, “Compounds: GSK PKIS; Assays: Nanosyn kinase panel” (2012)
